Methyltransferases: Primary Screen for Target Class Profiling of Small Molecule Inhibitors of Methyltransferases. purified enzyme, MTase-Glo SAH luminescence; hits give low values. calls only at 40 µM. 25,000 tested, 3.9% active; call rule not given here
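Each enzyme was assayed with SAM and its substrate. SAH formation detected by MTase-Glo luminescence; single-point 40 uM screen[…].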
* marks the source's active call; other numbers are inactive results; i = inactive; + = active, no number; ! = not active in a repeat. This is one part of a sample in which hits are shown more often than they occur. % is scaled to controls: 0 for no effect and ±100 for the full control effect.

SMILES | Methyltransferases
COc1c(O)cc2c(c1O)[C@@H]1O[C@H](CO)[C@@H](O)[C@H](O)[C@H]1OC2=O | +
N#C/C(=C1\Nc2ccccc2S1)c1ccnc(NCCc2cccnc2)n1 | +
Cc1ccc(-c2n[nH]n3c2nc(=O)c2ccc(C(=O)NCc4ccccc4Cl)cc23)cc1 | i
Cc1c[nH]c2nccc(Oc3c(F)cc(Nc4cc(Cl)nc(N)n4)cc3F)c12 | +
CC(C)NC(=O)c1ccc2c(=O)n(C(C)C)c3nn(CC(=O)NCc4ccccc4)c(=O)n3c2c1 | i
COc1cccc(CN2C(=O)c3cc4sccc4n3CC2(C)C(=O)NC2CCCCC2C)c1 (stereo not drawn) | i
COCCCN1C(=O)c2ccccc2CC1(C)C(=O)NC1CCCCCCC1 (stereo not drawn) | i
Cc1ccc(CN2C(=O)c3cc4oc(C)cc4n3CC2(C)C(=O)NC2CCCCCC2)cc1 (stereo not drawn) | i
CCCn1c(=O)c2ccc(Cl)cc2n2c(=O)n(Cc3ccc(Cl)cc3)nc12 | i
Cn1c2c(c3ccccc31)C(C(=O)NCc1ccc(F)cc1)N(c1cccc(C(F)(F)F)c1)C(=O)CS2 (stereo not drawn) | i
CC(C)Oc1ccc(CNC(=O)c2cc3n(n2)CC(C)(C(=O)NC2CCCCC2)N(C)C3=O)cc1 (stereo not drawn) | i
CCC(C)NC(=O)c1ccc2c(=O)n(C(C)C)c3nn(CC(=O)Nc4ccccc4F)c(=O)n3c2c1 (stereo not drawn) | i
COc1ccc(OC)c2c1cc1n2CC(C)(C(=O)NC2CCCC2)N(Cc2ccccn2)C1=O (stereo not drawn) | i
C=CC(=O)Nc1ccc2ncnc(Nc3cccc(Br)c3)c2c1 | +
NC(=O)C1CCN(C(=O)CCc2nnc3n(Cc4ccc(F)cc4)c(=O)c4ccccc4n23)CC1 | i
COc1ccc(S(=O)(=O)c2nnn3c2nc(Nc2ccc(C)cc2)c2ccccc23)cc1 | i
CC(=O)c1c(C)c2cnc(Nc3ccc(N4CCNCC4)cn3)nc2n(C2CCCC2)c1=O | i
COCCOc1ccnc(-c2noc([C@@H]3CCCN3Cc3ccncc3)n2)c1 | i
CN(CC(=O)NC1CCCCC1)S(=O)(=O)c1ccc2[nH]c3c(c2c1)CCCC3 | i
CCc1ccc(/C=C2/SC(=S)NC2=O)cc1 | +
CC1(C(=O)NCc2ccccc2)Cn2cnc(C(=O)NCCc3cccs3)c2C(=O)N1C1CC1 (stereo not drawn) | i
CCCCN1C(=O)c2cc(C(=O)NCc3cccs3)nn2CC1(C)C(=O)NC1CCCC1 (stereo not drawn) | i
COc1ccc(NC(=O)CCc2nnc3n(CCCOC(C)C)c(=O)c4ccccc4n23)cc1OC | i
CCn1nc(CNC(=O)c2c(F)cccc2Cl)c2ccccc21 | i
CCOc1ccc(C2c3cccn3-c3sc4c(c3CN2C(=O)Nc2ccc(C(=O)OC)cc2)CCCC4)cc1 (stereo not drawn) | i
SMILES | Methyltransferases
O=C(O)CCCc1c[nH]c2ccccc12 | i
CC(C)CCn1c(=O)c2ccc(C(=O)NC(C)C)cc2n2c(=O)n(Cc3ccc(F)cc3Cl)nc12 | i
CCCCNC(=O)c1ncn2c1C(=O)N(CCC)C(C)(C(=O)NCCC(C)C)C2 (stereo not drawn) | i
O=C(O)CC(CCc1ccccc1)OC1OC(CO)C(O)C(O)C1O (stereo not drawn) | +
CCCSCCCNC(=O)c1cc2n(n1)CC(C)(C(=O)NCc1ccc(C)cc1)N(C)C2=O (stereo not drawn) | i
O=C(Cn1nc2c(cc1=O)CCCCC2)Nc1nnc(C2CCCO2)s1 (stereo not drawn) | i
CCOC(=O)c1cc2n(n1)CC(C)(C(=O)NCCC(C)C)N(c1ccc(OCC)cc1)C2=O (stereo not drawn) | i
Cc1c(Cl)cccc1N1C(=O)c2cc3occc3n2CC1(C)C(=O)NC1CCCC(C)C1C (stereo not drawn) | i
CC1(C(=O)NC2CCCCC2)Cn2c(cc3sccc32)C(=O)N1CCN1CCCCCC1 (stereo not drawn) | i
CC(C)OCCCNC(=O)c1ccc2c(=O)[nH]c3c(C(=O)NC4CCCC4)sc(=S)n3c2c1 | i
CC1(C(=O)NC2CCCCCCC2)Cn2c(cc3occc32)C(=O)N1Cc1cccc(Cl)c1 (stereo not drawn) | i
COc1cccc(NC(=O)Cn2c(=O)oc3cc(S(=O)(=O)N4CCCCC4C)ccc32)c1 (stereo not drawn) | +
Cc1cccc(CNC(=O)C2(C)Cn3cnc(C(=O)NCc4ccccn4)c3C(=O)N2C2CC2)c1 (stereo not drawn) | i
COC(=O)c1cc2n(n1)CC(C)(C(=O)NC1CCCCC1)N(c1cc(C)ccc1C)C2=O (stereo not drawn) | i
COCCCNC(=O)c1cnc2c(c1)N(C(=O)Cc1cn(C)c3ccccc13)CCC2 | i
CN(C)CC1CCn2c(c(C3=C(c4cn(C)c5ccccc45)C(=O)NC3=O)c3ccccc32)C1 (stereo not drawn) | +!
Cc1cnc(CCNS(=O)(=O)c2cccc(F)c2)n1Cc1ccccc1 | i
O=C(O)COCCN1CCN([C@H](c2ccccc2)c2ccc(Cl)cc2)CC1 | i
O=C(Cn1ccc2cc(S(=O)(=O)N3CCCC3)ccc21)NC1CCCCC1 | i
Cc1cc(F)ccc1NS(=O)(=O)c1ccc2[nH]c(=O)[nH]c2c1 | i
CCCn1c(=O)c2ccc(Cl)cc2n2c(=O)n(CC(=O)c3ccc(C)cc3)nc12 | i
CC1(C)CC[C@]2(C(=O)O[C@@H]3O[C@H](CO)[C@@H](O)[C@H](O)[C@H]3O)CC[C@]3(C)C(=CCC4[C@@]5(C)C[C@@H](O)[C@H](O)[C@@](C)(CO)C5CC[C@]43C)C2[C@@H]1O (stereo partly drawn) | +
Cc1cc(Nc2nc(-c3ccccc3)nc3ccccc23)n[nH]1 | i
C=C1C(=O)O[C@@H]2/C=C(\CO)CC/C=C(/C=O)C[C@@H](O)[C@@H]12 | +
O=C(c1c(F)ccc(NS(=O)(=O)N2CC[C@@H](F)C2)c1F)c1c[nH]c2ncc(-c3cnc(C4CC4)nc3)cc12 | i
SMILES | Methyltransferases
COc1ccc(NC(=O)/C=C/c2ccc(Cl)cc2)cc1 | +
CC1CC(C)CN(S(=O)(=O)c2ccc3c(c2)oc(=O)n3CC(=O)NCCc2ccccc2)C1 (stereo not drawn) | i
CC1CCCCN1CCN1C(=O)c2ccc(-c3ccco3)n2CC1(C)C(=O)NC1CCCCCC1 (stereo not drawn) | i
CC(C)c1nc2c(NC(=O)Nc3cccc(Cl)c3)cccn2n1 | i
CCCN1C(=O)c2c(C(=O)NCc3ccc(OC(C)C)cc3)ncn2CC1(C)C(=O)NCc1ccc(OC)cc1 (stereo not drawn) | i
O=C1Nc2ccccc2C12CN([S+](=O)([O-])c1ccccc1)C2 | i
OC[C@H]1O[C@@H](OC(CCCCc2ccc(O)cc2)CCc2ccc(O)cc2)[C@H](O[C@@H]2OC[C@](O)(CO)[C@H]2O)[C@@H](O)[C@@H]1O (stereo partly drawn) | i
COc1ccc(-c2cc3n(n2)CC(C)(C(=O)NCc2ccccc2)N(Cc2ccc4c(c2)OCO4)C3=O)cc1 (stereo not drawn) | i
CCCn1c(=O)c2ccc(C(=O)NC(C)CC)cc2n2c(SCC(=O)c3ccc(C)cc3)nnc12 (stereo not drawn) | i
O=C(NCCCNc1nc(Nc2cccc(CN3CCOCC3)c2)ncc1C1CC1)C1CCC1 | +
